From PubChem
HT1080NT lethal: kills 2HG-producing HT-1080-NT fibrosarcoma cells; Potency, µM (top dose mostly 46.1 µM), actives largely listed as cytotoxic; 360,000 compounds, 1.6% hits; AID 686970; HT-1080-NT fibrosarcoma viability, CellTiter-Glo ATP luminescence, 48 h;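 also: NT is the 2HG producing partner of a matched IDH1 knockdown line; nearly all actives have a fitted effect of over 55% in size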
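Fibrosarcoma NT cells, 750 per well in 5% FBS RPMI, were exposed to compound for 48 hours. Viability: CellTiter-Glo luminescence.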
KB-V1 MDR tox: KB-V1 MDR subline cytotoxicity; KB-V1 MDR cells viability, CellTiter-Glo, 72 h; Potency, µM (highest dose often 46.1 µM), actives largely listed as cytotoxic; 400,000 compounds, 3.4% hits; AID 1347076; also: nearly all actives have a fitted effect of over 60% in size
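Luminescent ATP read-out (CellTiter-Glo, 10 min) measures survival of drug-selected KB-V1 MDR cells after 72 h, 37 degrees C compound exposure. Medium: phenol-red-free DMEM, 10% FBS. Values from fitted concentration-response curves.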
HT1080 IDH1KD tx: toxicity to HT-1080 IDH1 knockdown cells (counter line). HT-1080 IDH1 knockdown viability, ATP luminescence, 48 h. Potency, µM (doses to about 46.1 µM), actives largely listed as cytotoxic. 360,000 compounds, 2% hits
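Knockdown cells (IDH1KD HT-1080) received compounds 2 h after plating at 750 cells/well and were kept 48 h at 37 °C in 5% FBS RPMI. A CellTiter-Glo luminescence read gave % activity for curve fitting.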
KB-3-1 tox: kills parental KB-3-1 adenocarcinoma cells | KB-3-1 viability, CellTiter-Glo ATP luminescence, 72 h | Potency, µM (highest dose often 46.1 µM), actives largely listed as cytotoxic | 400,000 compounds, 1.4% hits; also: nearly all actives have a fitted effect of over 60% in size
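Viability of parental KB-3-1 cells, measured by CellTiter-Glo luminescence, followed a 72 h incubation at 37 °C with pinned compounds in phenol-red-free DMEM containing 10% FBS.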
IL-1B inflam inh: inhibitors of inflammasome signaling (IL-1 beta secretion); THP-1 LPS/ATP IL-1B secretion, AlphaLISA, 16 h; active compounds read low; activity change, % at 57.5 µM; 360,000 compounds, 4.7% hits; in the data active = activity change below about -50%; inconclusive = mostly about -30% to -49%
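Secreted IL-1B measured by AlphaLISA bead assay after 16 h compound exposure of THP-1 cells; compounds (final up to 57.5 uM) added 1 h before LPS (250 ng/mL) and ATP (1.25 mM) stimulation; lower signal means less secretion.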
Each line names hits and unclear results; the compound was inactive in the other large screens. Sampled rows, rich in hits. Any-hit rate of the full collection: about 8.8%. Unless noted, calls follow the shape of the dose curve; as a rule, active = well fitted curve in the direction sought with a large enough effect; inconclusive = small, poorly fitted or top-dose-only effect, or another doubt; inactive = no such curve, though single readings can be large; an effect the other way counts as inactive or inconclusive.

O=C(c1ccc(CS(=O)c2ccccc2Cl)o1)N1CCN(c2ccccn2)CC1 (configuration not stated)	HT1080NT lethal inconclusive, KB-V1 MDR tox inconclusive, HT1080 IDH1KD tx 7.3µM, KB-3-1 tox 7.3µM
Cc1cccc2cc(CN(Cc3ccccc3)C(=O)N(C)C)c(=O)[nH]c12	none
C[C@H](NC(=O)OC(C)(C)C)c1nnc(SCc2ccc(Cl)cc2Cl)o1	KB-V1 MDR tox 18µM, KB-3-1 tox inconclusive (no result: HT1080NT lethal, HT1080 IDH1KD tx, IL-1B inflam inh)
Cc1ccc(C(=O)OC(C)C(=O)NC(C)CCc2ccccc2)o1 (configuration not stated)	none
O=C(CCCOc1ccccc1)N1CCN(c2ccccc2)CC1	none
CCOc1ccc2cc(C3CC(c4ccco4)=NN3S(=O)(=O)c3ccccc3)c(Cl)nc2c1 (configuration not stated)	KB-V1 MDR tox 5.8µM
CCCCCCOc1ccc(OC(=O)c2ccncc2)cc1	HT1080NT lethal inconclusive, HT1080 IDH1KD tx 16µM
O=C(O)c1ccc(-n2c(/C=C/c3ccccc3)nc3ccccc3c2=O)cc1	none
COc1ccc(-c2c[n+](CC(=O)c3cccs3)c3n2CCC3)cc1	KB-3-1 tox inconclusive
CCc1cc(-c2cnnn2Cc2ccc3ccccc3c2)ccc1-c1cn(CC(C)C)nn1	KB-V1 MDR tox inconclusive, KB-3-1 tox inconclusive
O=C(Nc1ccccc1N1CCCC1)c1ccc([N+](=O)[O-])o1	HT1080NT lethal inconclusive, KB-V1 MDR tox inconclusive, HT1080 IDH1KD tx inconclusive, KB-3-1 tox 23µM, IL-1B inflam inh -93
COc1ccc(NC(=O)CN2C(=O)NC3(CCCc4ccccc43)C2=O)c(OC)c1 (configuration not stated)	none
CC1CCCCC1NC(=O)CN1CCN(S(=O)(=O)c2ccc(Br)s2)CC1 (configuration not stated)	KB-V1 MDR tox 9.2µM, KB-3-1 tox inconclusive
CCCNc1nc(-c2cc(-c3ccc(Cl)cc3)on2)cc(C(C)C)n1	none
CC(C)=CCN1CCN(Cc2nc(-c3ccc(F)cc3)cs2)CC1CCO (configuration not stated)	KB-V1 MDR tox inconclusive
Cn1c(=O)n(C)c2cc([N+](=O)[O-])c(N3CCN(C(=O)c4ccccc4Cl)CC3)cc21	HT1080NT lethal inconclusive, KB-V1 MDR tox 16µM, KB-3-1 tox 23µM, IL-1B inflam inh inconclusive
Cc1ccc2ncc(C(=O)Nc3cccc(C(F)(F)F)c3)c(=O)n2c1	KB-V1 MDR tox inconclusive (no result: HT1080NT lethal, HT1080 IDH1KD tx, IL-1B inflam inh)
Cc1ccc(-c2nnc(NCc3ccccc3)c3ccccc23)cc1	KB-3-1 tox inconclusive, IL-1B inflam inh -84.0
Nc1ncnc2c1nc(-c1ccccc1)n2C1OC(CO)C(O)C1O (configuration not stated)	HT1080 IDH1KD tx inconclusive, IL-1B inflam inh -50
CC[C@@H](C)[C@@H]1CN([C@@H](C)CN2CCC[C@H]2CN2C(N)=NC[C@@H]2Cc2ccccc2)C(=N)N1CCCC1CCCC1	IL-1B inflam inh -63.4
O=C(Nc1nccs1)C(Br)C(Br)c1ccccc1 (configuration not stated)	KB-V1 MDR tox inconclusive, HT1080 IDH1KD tx inconclusive, KB-3-1 tox inconclusive, IL-1B inflam inh -86
CC1CC(C)CN(C(=O)/C(=C\c2ccccc2)c2ccccc2)C1 (configuration not stated)	KB-V1 MDR tox 8.2µM, KB-3-1 tox inconclusive, IL-1B inflam inh inconclusive
CC1=CC(C)(C)NC(=S)N1c1cccc(Cl)c1	none
COc1ccc(CN2C(=O)CCC2(C)C(=O)NCc2cccnc2)c(OC)c1 (configuration not stated)	none
Cc1cc(C)cc(Nc2c3c(nc4ncnn24)CCC3)c1	HT1080NT lethal inconclusive, KB-V1 MDR tox 2.06µM, HT1080 IDH1KD tx inconclusive
CCn1nc(C)cc1C(=O)Sc1cccc(Cl)c1	HT1080NT lethal 18.4µM, HT1080 IDH1KD tx inconclusive
Cc1ccc(S(=O)(=O)N2CCN(c3ccc([N+](=O)[O-])c4cccnc34)CC2)cc1	KB-V1 MDR tox inconclusive
COc1ccc(N2CCN(S(=O)(=O)c3cc(C)ccc3OC)CC2)cc1	none
C=CCSc1nnc(COc2ccc(=O)n(-c3ccccc3)n2)n1CC	none
COc1ccc(C)c2sc(N(CCCN(C)C)C(=O)CS(=O)(=O)c3ccc(F)cc3)nc12	HT1080NT lethal 18µM, IL-1B inflam inh inconclusive
CCOC(=O)c1nc(Nc2ccc(C(=O)OC(C)C)cc2)c2ccccc2n1	none (no result: HT1080NT lethal, HT1080 IDH1KD tx, IL-1B inflam inh)
Cc1c(C(=O)NC(C)C)c(-c2ccccc2)nn1-c1ccccc1	KB-V1 MDR tox 21µM
